# How the values were obtained:
# [1] = target: Homeodomain-interacting protein kinase 3 (Homo sapiens) (UniProt Q9H422); settings: at 10 µM
# [2] = target: T1, Serine/threonine-protein kinase haspin (Homo sapiens) (UniProt Q8TF76); settings: at 1 µM
# T1 sequence (whole entry): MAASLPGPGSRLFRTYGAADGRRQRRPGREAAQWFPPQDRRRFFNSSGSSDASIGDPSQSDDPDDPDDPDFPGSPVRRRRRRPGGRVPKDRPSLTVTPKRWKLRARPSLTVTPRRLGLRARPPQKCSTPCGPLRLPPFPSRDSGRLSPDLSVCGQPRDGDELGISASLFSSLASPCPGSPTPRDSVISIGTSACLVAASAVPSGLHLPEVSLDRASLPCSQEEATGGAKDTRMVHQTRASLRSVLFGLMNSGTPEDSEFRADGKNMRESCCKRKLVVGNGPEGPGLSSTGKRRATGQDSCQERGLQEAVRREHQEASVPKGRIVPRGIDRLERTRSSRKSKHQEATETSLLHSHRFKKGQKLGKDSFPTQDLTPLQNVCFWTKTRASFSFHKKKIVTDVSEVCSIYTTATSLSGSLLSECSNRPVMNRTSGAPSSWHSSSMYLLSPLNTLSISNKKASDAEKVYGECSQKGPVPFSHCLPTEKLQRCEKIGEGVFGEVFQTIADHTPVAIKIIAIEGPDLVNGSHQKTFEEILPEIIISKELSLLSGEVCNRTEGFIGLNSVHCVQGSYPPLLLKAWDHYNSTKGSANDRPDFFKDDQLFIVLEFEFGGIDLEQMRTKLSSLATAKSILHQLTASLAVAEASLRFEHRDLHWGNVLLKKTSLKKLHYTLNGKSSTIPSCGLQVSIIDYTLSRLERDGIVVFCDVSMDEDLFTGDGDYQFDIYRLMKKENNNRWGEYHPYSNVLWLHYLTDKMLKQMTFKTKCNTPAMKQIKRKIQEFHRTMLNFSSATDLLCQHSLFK
# [3] = target: T1, Serine/threonine-protein kinase haspin (Homo sapiens); settings: at 10 µM
# [4] = target: Tyrosine-protein kinase HCK (Homo sapiens) (UniProt P08631); settings: at 1 µM
# [5] = target: Tyrosine-protein kinase HCK (Homo sapiens) (UniProt P08631); settings: at 10 µM
# [6] = target: Tyrosine-protein kinase HCK (Homo sapiens) (UniProt P08631); settings: at 1 µM; remark: listed apart in the source
# [7] = target: Tyrosine-protein kinase HCK (Homo sapiens) (UniProt P08631); settings: at 10 µM; remark: listed apart in the source
# [8] = target: Insulin-like growth factor 1 receptor (Homo sapiens) (UniProt P08069); settings: at 1 µM
# [9] = target: Insulin-like growth factor 1 receptor (Homo sapiens) (UniProt P08069); settings: at 10 µM
# [10] = target: T2, Protein kinase C zeta type (Homo sapiens) (UniProt Q05513); settings: at 10 µM
# T2 sequence (whole entry): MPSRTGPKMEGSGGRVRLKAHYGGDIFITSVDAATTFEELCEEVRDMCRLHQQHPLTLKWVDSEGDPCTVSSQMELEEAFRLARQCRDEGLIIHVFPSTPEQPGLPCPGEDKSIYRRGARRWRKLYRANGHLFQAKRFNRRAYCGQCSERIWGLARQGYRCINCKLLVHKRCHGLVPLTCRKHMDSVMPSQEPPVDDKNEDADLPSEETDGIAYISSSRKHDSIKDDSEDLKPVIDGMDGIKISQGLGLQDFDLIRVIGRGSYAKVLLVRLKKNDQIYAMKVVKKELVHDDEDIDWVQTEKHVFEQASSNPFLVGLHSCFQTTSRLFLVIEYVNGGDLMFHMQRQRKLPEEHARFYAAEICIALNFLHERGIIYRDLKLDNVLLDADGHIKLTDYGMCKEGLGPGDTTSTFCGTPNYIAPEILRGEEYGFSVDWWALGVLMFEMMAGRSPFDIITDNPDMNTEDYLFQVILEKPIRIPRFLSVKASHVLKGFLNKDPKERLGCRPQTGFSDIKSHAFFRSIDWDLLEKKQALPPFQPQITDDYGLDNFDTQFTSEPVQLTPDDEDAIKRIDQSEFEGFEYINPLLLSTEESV
# [11] = target: Protein kinase C eta type (Homo sapiens) (UniProt P24723); settings: at 1 µM
# [12] = target: Protein kinase C eta type (Homo sapiens) (UniProt P24723); settings: at 10 µM
# [13] = target: Protein kinase C theta type (Homo sapiens) (UniProt Q04759); settings: at 1 µM
# [14] = target: Protein kinase C theta type (Homo sapiens) (UniProt Q04759); settings: at 10 µM
# [15] = target: T3, Protein kinase C iota type (Homo sapiens) (UniProt P41743); settings: at 1 µM
# T3 sequence (whole entry): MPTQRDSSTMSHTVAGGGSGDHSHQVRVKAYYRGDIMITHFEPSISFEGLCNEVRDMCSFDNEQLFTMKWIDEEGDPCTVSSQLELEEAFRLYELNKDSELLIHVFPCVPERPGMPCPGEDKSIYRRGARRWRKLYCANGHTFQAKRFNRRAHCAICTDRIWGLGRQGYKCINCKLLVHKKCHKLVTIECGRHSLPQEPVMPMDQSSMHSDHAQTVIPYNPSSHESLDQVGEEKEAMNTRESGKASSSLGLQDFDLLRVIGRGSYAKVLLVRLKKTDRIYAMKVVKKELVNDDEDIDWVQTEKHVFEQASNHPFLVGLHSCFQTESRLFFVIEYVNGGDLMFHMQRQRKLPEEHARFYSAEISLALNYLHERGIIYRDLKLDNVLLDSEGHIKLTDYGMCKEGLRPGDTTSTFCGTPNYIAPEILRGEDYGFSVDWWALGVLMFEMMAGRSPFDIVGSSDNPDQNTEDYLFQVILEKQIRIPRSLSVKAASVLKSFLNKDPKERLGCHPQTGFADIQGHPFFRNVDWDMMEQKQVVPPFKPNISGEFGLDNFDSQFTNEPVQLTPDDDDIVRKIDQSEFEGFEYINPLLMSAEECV
# [16] = target: T3, Protein kinase C iota type (Homo sapiens); settings: at 10 µM
# [17] = target: T4, Serine/threonine-protein kinase D1 (Homo sapiens) (UniProt Q15139); settings: at 1 µM
# T4 sequence (whole entry): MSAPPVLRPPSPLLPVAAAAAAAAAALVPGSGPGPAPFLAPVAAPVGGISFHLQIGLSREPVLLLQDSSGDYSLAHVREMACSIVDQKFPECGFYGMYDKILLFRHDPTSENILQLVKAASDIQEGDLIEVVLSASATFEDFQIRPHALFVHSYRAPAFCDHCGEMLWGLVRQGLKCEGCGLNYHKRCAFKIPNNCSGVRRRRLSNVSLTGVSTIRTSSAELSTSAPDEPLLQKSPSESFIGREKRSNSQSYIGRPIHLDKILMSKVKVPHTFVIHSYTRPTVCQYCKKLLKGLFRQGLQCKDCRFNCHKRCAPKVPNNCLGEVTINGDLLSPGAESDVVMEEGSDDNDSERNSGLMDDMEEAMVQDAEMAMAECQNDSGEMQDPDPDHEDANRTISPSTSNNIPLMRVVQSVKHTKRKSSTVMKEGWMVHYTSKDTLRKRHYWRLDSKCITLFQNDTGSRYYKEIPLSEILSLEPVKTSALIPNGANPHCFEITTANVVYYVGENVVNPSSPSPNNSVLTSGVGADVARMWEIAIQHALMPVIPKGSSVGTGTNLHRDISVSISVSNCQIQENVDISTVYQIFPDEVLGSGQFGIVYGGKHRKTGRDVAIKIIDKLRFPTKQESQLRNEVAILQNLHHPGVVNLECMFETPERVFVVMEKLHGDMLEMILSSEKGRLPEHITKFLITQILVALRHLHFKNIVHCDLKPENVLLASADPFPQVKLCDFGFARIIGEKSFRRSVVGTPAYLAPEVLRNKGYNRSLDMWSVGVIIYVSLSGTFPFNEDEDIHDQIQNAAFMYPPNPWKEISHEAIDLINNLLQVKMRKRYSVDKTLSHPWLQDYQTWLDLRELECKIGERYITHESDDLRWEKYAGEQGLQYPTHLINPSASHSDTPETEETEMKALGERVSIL
# [18] = target: T4, Serine/threonine-protein kinase D1 (Homo sapiens); settings: at 10 µM
# [19] = target: T5, Serine/threonine-protein kinase D2 (Homo sapiens) (UniProt Q9BZL6); settings: at 1 µM
# T5 sequence (whole entry): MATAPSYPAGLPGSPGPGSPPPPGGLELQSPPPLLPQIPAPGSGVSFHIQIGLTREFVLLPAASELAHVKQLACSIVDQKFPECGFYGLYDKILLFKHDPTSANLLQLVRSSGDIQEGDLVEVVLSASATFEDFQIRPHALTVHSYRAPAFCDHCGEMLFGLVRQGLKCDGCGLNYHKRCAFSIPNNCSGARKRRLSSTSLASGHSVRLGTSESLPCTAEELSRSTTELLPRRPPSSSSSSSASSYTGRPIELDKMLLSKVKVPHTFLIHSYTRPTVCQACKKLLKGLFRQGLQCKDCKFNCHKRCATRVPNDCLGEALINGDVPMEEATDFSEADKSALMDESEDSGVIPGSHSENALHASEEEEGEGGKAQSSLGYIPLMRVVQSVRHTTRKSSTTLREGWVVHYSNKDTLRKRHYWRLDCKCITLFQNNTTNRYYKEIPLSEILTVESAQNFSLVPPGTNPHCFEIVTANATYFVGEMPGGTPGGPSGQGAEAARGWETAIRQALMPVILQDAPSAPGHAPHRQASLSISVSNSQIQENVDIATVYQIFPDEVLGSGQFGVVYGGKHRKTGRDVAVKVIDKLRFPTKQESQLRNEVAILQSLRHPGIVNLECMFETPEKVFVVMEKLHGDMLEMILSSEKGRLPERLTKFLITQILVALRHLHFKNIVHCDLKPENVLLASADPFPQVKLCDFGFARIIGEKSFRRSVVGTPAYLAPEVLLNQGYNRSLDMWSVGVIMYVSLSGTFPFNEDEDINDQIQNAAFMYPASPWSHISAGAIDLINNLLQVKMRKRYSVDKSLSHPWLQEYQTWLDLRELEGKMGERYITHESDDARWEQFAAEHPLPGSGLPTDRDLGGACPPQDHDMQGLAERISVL
# [20] = target: T5, Serine/threonine-protein kinase D2 (Homo sapiens); settings: at 10 µM
# Sequence of Tyrosine-protein kinase HCK (Homo sapiens) (P08631 2-526 limits assumed): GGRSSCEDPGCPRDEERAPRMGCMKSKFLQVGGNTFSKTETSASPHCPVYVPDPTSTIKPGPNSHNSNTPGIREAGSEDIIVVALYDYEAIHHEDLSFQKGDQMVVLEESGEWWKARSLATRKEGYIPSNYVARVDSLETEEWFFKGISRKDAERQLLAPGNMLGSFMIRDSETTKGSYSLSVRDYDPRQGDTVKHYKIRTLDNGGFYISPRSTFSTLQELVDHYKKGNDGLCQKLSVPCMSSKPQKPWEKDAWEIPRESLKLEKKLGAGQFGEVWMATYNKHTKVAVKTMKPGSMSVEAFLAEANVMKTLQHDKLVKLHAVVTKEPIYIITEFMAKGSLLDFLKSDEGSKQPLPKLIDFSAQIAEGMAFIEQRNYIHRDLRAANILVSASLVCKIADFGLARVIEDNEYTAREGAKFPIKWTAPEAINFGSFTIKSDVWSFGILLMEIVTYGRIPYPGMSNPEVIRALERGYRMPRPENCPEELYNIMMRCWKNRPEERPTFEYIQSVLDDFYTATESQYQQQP
# Sequence of Homeodomain-interacting protein kinase 3 (Homo sapiens) (Q9H422 whole entry, looked up): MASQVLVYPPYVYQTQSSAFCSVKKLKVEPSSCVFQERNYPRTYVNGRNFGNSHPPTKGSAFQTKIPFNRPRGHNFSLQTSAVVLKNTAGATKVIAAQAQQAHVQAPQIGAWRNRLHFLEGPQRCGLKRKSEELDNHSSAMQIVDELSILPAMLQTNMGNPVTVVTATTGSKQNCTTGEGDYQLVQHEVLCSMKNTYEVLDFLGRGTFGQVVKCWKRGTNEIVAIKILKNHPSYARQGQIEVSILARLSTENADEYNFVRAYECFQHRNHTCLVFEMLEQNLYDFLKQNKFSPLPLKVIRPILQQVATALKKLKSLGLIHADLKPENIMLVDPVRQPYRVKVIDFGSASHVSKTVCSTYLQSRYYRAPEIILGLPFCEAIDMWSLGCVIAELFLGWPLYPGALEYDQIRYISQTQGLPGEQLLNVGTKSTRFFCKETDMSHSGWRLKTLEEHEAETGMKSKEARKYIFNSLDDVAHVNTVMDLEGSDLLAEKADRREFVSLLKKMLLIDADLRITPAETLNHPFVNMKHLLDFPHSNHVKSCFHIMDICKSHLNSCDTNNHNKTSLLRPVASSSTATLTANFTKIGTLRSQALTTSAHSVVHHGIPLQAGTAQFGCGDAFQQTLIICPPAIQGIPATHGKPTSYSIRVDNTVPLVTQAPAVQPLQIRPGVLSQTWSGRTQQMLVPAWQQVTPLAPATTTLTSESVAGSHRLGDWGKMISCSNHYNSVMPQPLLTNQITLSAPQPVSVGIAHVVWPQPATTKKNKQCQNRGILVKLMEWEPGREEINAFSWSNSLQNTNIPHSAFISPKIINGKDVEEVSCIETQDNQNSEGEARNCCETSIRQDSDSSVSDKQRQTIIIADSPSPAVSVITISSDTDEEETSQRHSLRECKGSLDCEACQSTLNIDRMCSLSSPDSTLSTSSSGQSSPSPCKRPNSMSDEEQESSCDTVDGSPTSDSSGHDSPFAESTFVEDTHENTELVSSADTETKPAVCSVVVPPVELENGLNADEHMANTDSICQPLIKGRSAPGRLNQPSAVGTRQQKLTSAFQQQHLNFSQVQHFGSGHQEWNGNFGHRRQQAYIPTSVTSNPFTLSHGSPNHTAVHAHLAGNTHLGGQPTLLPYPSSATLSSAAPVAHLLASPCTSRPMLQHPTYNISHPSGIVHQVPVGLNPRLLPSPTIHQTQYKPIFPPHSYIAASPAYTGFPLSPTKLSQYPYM
# Sequence of Protein kinase C eta type (Homo sapiens) (P24723 whole entry): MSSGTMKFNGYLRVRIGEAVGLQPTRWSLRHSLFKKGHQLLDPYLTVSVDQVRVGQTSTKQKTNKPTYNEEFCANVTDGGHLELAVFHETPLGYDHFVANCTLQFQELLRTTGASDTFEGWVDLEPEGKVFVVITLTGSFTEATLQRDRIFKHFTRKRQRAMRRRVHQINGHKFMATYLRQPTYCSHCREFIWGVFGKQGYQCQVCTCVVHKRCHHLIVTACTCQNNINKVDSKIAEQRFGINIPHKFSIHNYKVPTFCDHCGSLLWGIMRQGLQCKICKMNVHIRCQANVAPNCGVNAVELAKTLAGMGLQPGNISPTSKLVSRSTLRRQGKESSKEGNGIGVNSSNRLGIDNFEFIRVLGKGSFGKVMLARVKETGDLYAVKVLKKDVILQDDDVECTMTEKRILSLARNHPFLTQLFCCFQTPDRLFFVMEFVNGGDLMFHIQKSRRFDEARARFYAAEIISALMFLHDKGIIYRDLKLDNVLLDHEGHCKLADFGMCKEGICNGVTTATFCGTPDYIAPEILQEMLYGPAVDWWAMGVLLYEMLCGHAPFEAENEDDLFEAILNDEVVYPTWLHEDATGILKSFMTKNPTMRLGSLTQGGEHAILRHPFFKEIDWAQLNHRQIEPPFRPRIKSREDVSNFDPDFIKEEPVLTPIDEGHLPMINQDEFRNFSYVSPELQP
# Sequence of Insulin-like growth factor 1 receptor (Homo sapiens) (P08069 31-736 limits assumed): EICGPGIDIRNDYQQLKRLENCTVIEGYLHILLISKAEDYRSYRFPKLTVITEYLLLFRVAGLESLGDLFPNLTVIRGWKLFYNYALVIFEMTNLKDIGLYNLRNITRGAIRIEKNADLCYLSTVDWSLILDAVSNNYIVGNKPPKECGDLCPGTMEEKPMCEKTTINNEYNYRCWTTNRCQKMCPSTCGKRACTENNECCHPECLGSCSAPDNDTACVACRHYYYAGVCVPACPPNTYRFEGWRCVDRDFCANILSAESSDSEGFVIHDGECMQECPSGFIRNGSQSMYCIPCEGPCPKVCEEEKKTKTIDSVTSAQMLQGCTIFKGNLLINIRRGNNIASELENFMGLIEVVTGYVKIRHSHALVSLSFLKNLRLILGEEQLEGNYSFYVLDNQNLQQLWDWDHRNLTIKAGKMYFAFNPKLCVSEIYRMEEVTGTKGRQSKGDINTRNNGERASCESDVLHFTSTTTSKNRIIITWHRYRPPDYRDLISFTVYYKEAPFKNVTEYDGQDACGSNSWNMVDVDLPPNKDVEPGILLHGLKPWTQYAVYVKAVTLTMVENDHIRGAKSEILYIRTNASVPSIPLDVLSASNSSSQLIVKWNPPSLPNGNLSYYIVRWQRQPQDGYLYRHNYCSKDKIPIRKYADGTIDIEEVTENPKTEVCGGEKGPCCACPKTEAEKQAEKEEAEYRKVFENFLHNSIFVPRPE
# Sequence of Insulin-like growth factor 1 receptor (Homo sapiens) (P08069 741-1367 limits assumed): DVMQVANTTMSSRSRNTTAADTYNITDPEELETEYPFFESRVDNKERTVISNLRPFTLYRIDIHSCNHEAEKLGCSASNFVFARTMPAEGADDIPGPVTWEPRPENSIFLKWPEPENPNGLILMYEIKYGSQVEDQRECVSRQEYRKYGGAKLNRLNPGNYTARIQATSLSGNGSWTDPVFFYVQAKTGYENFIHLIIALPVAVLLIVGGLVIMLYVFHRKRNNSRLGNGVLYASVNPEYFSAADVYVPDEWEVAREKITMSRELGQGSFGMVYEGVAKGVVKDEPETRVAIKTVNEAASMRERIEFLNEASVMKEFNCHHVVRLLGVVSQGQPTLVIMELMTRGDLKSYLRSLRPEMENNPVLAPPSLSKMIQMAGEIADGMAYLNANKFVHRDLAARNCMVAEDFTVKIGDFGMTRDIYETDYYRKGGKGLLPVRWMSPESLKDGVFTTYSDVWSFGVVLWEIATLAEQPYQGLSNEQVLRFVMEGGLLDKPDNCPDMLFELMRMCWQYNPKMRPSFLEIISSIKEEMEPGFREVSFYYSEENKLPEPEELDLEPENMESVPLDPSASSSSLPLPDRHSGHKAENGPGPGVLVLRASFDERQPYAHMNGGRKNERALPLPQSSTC
# Sequence of Protein kinase C theta type (Homo sapiens) (Q04759 whole entry, looked up): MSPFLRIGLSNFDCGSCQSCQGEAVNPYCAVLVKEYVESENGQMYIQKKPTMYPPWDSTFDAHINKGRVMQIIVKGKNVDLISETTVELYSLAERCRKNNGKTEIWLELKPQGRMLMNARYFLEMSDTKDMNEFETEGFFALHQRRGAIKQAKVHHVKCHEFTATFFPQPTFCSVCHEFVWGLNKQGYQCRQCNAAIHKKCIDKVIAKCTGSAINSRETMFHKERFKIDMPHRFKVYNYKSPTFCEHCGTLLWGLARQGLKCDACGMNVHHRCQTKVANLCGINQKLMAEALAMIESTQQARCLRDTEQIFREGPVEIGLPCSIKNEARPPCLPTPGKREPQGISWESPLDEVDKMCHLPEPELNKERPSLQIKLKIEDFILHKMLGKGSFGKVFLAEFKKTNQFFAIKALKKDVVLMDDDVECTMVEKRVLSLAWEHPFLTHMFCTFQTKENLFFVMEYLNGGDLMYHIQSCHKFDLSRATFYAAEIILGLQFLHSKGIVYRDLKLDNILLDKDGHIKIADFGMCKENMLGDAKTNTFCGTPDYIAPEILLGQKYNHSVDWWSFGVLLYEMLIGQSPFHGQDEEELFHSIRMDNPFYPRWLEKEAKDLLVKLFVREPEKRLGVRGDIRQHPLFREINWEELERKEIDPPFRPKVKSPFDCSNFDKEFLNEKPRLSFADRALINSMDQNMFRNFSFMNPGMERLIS
Compound,residual activity [1] [%],residual activity [2] [%],residual activity [3] [%],residual activity [4] [%],residual activity [5] [%],residual activity [6] [%],residual activity [7] [%],residual activity [8] [%],residual activity [9] [%],residual activity [10] [%],residual activity [11] [%],residual activity [12] [%],residual activity [13] [%],residual activity [14] [%],residual activity [15],residual activity [16] [%],residual activity [17] [%],residual activity [18] [%],residual activity [19] [%],residual activity [20] [%]
Oc1ccc(-c2nc(-c3ccc(F)cc3)c(-c3ccncc3)[nH]2)cc1,105,55,10,59,24,98,45,113,141,92,100,70,101,75,109% (inactive),105,94,36,102,81
O=C1NC(=O)/C(=C\c2ccc3nccnc3c2)S1,7,27,3,76,57,105,90,147,114,108,103,78,102,81,89% (inactive),88,103,88,108,96
Cc1nc2cc3nc(-c4cccs4)cnc3cc2n1C,97,123,79,92,67,90,34,141,61,109,107,111,110,110,97% (inactive),99,94,95,96,105
O=[N+]([O-])c1ccc(-c2nc(-c3ccc(F)cc3)c(-c3ccncc3)[nH]2)cc1,109,86,77,77,29,97,97,114,141,103,95,68,91,68,110% (inactive),109,64,52,100,94
COc1ccc(C(=O)Nc2sc3c(c2C(N)=O)CCCC3)cc1OC,97,109,93,66,70,95,94,115,74,109,98,77,89,84,89% (inactive),107,89,96,103,108
N#C/C(=C(\N)Sc1ccc(N)cc1)c1ccccc1C(F)(F)F,86,108,116,67,41,99,108,99,123,105,76,83,84,77,106% (inactive),108,82,68,109,100
O=C1NC(=O)/C(=C/c2ccc3c(c2)OC(F)(F)O3)S1,88,78,67,60,46,115,94,98,130,111,120,89,109,100,90% (inactive),80,105,77,107,99

# From ChEMBL document CHEMBL2218924, “A broad activity screen in support of a chemogenomic map for kinase signalling research and drug discovery” (Biochem J, 2013)
